Bioassay records as filed in PubChem BioAssay.
The entries come from a sample that favours hits as a whole.
MARV entry inh – qHTS for inhibitors of binding or entry into cells for Marburg Virus; Marburg virus pseudotyped entry inhibition, cell reporter; Potency, µM (series often up to 37.8 µM), most hits filed as inhibitors; 300,000 tested, 1.8% active; AID 540276, 2011; calls by dose curve; tested in HEK293 cells
LASV entry inh – qHTS for Inhibitors of binding or entry into cells for Lassa Virus | 300,000 tested, 1.2% active | AID 540256, 2011 | Lassa virus pseudotype entry inhibition, cell reporter | Potency, µM (top dose mostly 37.9 µM), usual class: inhibitors; calls by dose curve; tested in HEK293 cells; note: nearly all actives have a fitted effect of over 50% in size
AMA1-RON2 inh – qHTS for Inhibitors of AMA1-RON; Towards Development of Antimalarial Drug Lead: Primary Screen | Plasmodium falciparum AMA1 (3D7) - RON2 peptide interaction | AlphaScreen AMA1-biotinylated RON2 peptide binding | Potency, µM (highest dose often 58.2 µM), most hits filed as inhibitors | 360,000 tested, 0.2% active | AID 720542, 2013; active = well fitted inhibition curve with a large enough effect; inconclusive = small, poorly fitted or top-dose-only effect; inactive = no such curve, though single readings can be large or run the other way; note: nearly all actives have a fitted effect of over 45% in size
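AMA1 (3D7) with his tag at 25 nM final met compounds first, then biotinylated RON2 peptide at 25 nM; detection used donor plus acceptor beads, 10 µg/mL apiece, read by AlphaScreen after 30 min at room temperature.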
Cycloheximide cs – Cycloheximide Counterscreen for Small Molecule Inhibitors of Shiga Toxin; 300,000 tested, 12% active; max response, %; cell reporter, cycloheximide protein synthesis inhibition counterscreen; in the data active = max response mostly above about 13%, no sharp cut-off; inactive = mostly below about 14%; note: read at 38.3 µM for the half of the compounds with a filed dose
Shiga inhibitor – A qHTS for Small Molecule Inhibitors of Shiga Toxin; Vero cells, Shiga toxin protein synthesis inhibition reporter; inhibition, % at 38.7 µM; 290,000 tested, 9.2% active; in the data active = inhibition mostly above about 28%, no sharp cut-off; inactive = mostly below about 43%
Numbers stand for hits; - = inactive; ? = inconclusive; . = no result shown.

SMILES | MARV entry inh | LASV entry inh | AMA1-RON2 inh | Cycloheximide cs | Shiga inhibitor
CN(Cc1nccs1)C(=O)c1cc(COc2cccc3cnccc23)on1 | . | . | - | - | -
C(=N\NC1=NCCCCC1)/c1c[nH]c2ccccc12 | - | - | - | 21 | -
c1ccc(-c2nnc(SCCC3OCCCO3)o2)cc1 | - | ? | - | 42.6 | 104.1
O=C(Nc1ccc(F)cc1)c1ccc2c(=O)n3c(nc2c1)CCCCC3 | . | - | - | 24 | 52
Cc1ccc(C(=O)NCCCc2ccccc2)c(Cl)c1 | - | - | - | 37 | .
Cc1ccccc1NC(=O)c1nn(C)c2c1CS(=O)(=O)c1ccccc1-2 | . | . | - | - | -
Cc1cccc(NC(=O)CSCC(=O)Nc2ccccc2N2CCCCC2)c1 | 11.2µM | ? | - | . | .
C[C@@H]1C[C@H]2CC(=O)N3[C@H](CC(=O)N2[C@H]1c1ccccc1)C[C@@H](C)[C@@H]3c1ccccc1 | - | . | . | . | .
O=C(O)c1cccc([N+](=O)[O-])c1C(=O)Nc1nc2ccccc2s1 | . | . | - | - | -
O=C(O)c1cccc(Oc2ccc(C(=O)O)c([N+](=O)[O-])c2)c1 | - | - | - | . | .
O=C(NCc1ccco1)Nc1cccc2ccccc12 | - | - | - | . | .
Cc1cc(F)ccc1NCC(=O)Nc1ccc(Br)cc1C | - | - | - | - | -
Cc1onc(-c2ccccc2Cl)c1C(=O)N1CCCCC1C (stereo unspecified) | ? | - | - | - | -
O=C(COC(=O)c1ccc2c(c1Cl)C(=O)c1ccccc1C2=O)NC1CCCCC1 | - | - | - | - | -
CCn1c(-c2ccc(F)cc2)cnc1SCC(=O)N1CCCCC1C (stereo unspecified) | . | . | . | 41 | 93
Cc1[nH]c2ccccc2c1C(=O)COc1ccccc1F | - | - | - | 24.8 | -
COc1ccc(S(=O)(=O)N2CCOCC2)cc1NC(=O)c1ccccc1-c1ccc(C(F)(F)F)cc1 | ? | 6.3µM | - | - | -
CCC(=O)c1ccc(N2CCCC2)c(F)c1 | - | ? | - | 28.2 | 47.6
Cc1occc1C(=O)Nc1cc(C(C)(C)C)on1 | - | ? | - | 29 | 70
Cc1ccc(NC(=O)c2nnn(Cc3ccccc3)c2N)cc1C | ? | - | . | . | .
O=C(OCCOCCN=C1NS(=O)(=O)c2ccccc21)c1ccccc1Br | - | - | - | - | -
O=C1CN(C(=O)OCc2ccccc2)c2ccccc2N1 | - | - | - | 26 | -
COc1ccccc1/C=N/NC1=NCCCCC1 | - | ? | - | - | -
COc1ccc(-c2cc3nc4c(c(=O)n3[nH]2)CCC4)cc1 | ? | - | - | 21 | -
CCOC(=O)c1sc(=NC(=O)c2cc(OC)c(OC)c(OC)c2)n(C)c1C | - | - | - | - | -
SMILES | MARV entry inh | LASV entry inh | AMA1-RON2 inh | Cycloheximide cs | Shiga inhibitor
COc1cc(CNc2ccc3[nH]c(=O)[nH]c3c2)ccc1OCc1ccccc1F | ? | - | - | 19 | 37
CC(=O)c1cccc(-n2nnnc2SCC(=O)Nc2ccccc2N2CCCCC2)c1 | 11.2µM | ? | - | - | -
Cc1nc2ccc(Oc3ccccc3)cc2s1 | . | . | - | . | .
O=C(O)c1cccc(N=NN2CCOCC2)c1 | ? | - | - | 18 | -
CC(=O)c1ccc(NC(=O)c2ccc3c(=O)n4c(nc3c2)CCCCC4)cc1 | . | . | - | - | -
COC(=O)c1cc(NC(=O)c2ccc(-c3ccc(Cl)cc3Cl)o2)cc(C(=O)OC)c1 | . | - | . | . | .
O=S(=O)(Nc1nc2ccccc2nc1Nc1ccc(N2CCOCC2)cc1)c1cc(Cl)ccc1Cl | 7.3µM | ? | - | - | -
CC(=O)N1CCc2cc(N=NC3=C(O)CC(C)(C)CC3=O)ccc21 | ? | - | - | 27 | 46
COCCNC(=S)Nc1cc2oc3ccccc3c2cc1OC | - | - | - | 16 | -
O=C(/C=C\c1ccc(O)cc1)c1ccc(O)cc1O | 10µM | . | . | . | .
CCn1c(COc2cccc(C)c2)nnc1SCC(=O)NC1CCCC1 | - | ? | - | - | -
CCOC(=O)C1=C(CSc2nc(-c3ccccc3)ccc2C#N)OC(N)=C(C#N)C1c1ccccc1 (stereo unspecified) | - | - | - | - | -
